# Screens from PubChem.
# CYP2C9 inh – blockers of cytochrome P450 2C9 activity – biochemical, luminescence, ADME assay, primary screen | actives 20% (n = 96,000) | CYP2C9 Supersomes, luciferin-H conversion | P11712 | inhibition, % at 5 µM;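 active = blocking of liver enzyme CYP2C9 beyond about 50% at 5 µM, limit read from the data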
# PostGolgi yeast – phenotypic screen on post-Golgi transport, primary screen; inhibition, % at 10 µM; post-Golgi transport phenotypic cell assay; actives 0.9% (n = 98,000);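 also: yeast cells grown in 1536-well plates; yeast grown about 18 h at 30C before absorbance read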
# CYP2C9 act – human CYP2C9 activators, primary screen, biochemical, luminescence; recombinant CYP2C9, luciferin-H conversion; hits give high values; factor 1 = untreated enzyme, 0 = blocked; actives 1.4% (n = 96,000); Cytochrome P450 2C9 (Homo sapiens), P11712; AID 1024, 2008; activation factor at 5 µM;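 active = activation factor of 2 or more for CYP2C9 at a 5 µM dose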;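 also: 0 = sulfaphenazole-blocked wells and 1 = vehicle-only wells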
# PostGolgi ctrl – growth inhibition of yeast control strain, primary screen, counter-screen for post-Golgi transport modulator project | actives 5% (n = 98,000) | inhibition, % at 10 µM | AID 738, 2007 | efflux-deficient yeast background strain, growth absorbance A615, 16 h
# CYP2C19 act – human CYP2C19 activators, primary screen, biochemical, luminescence; Cytochrome P450 2C19 (Homo sapiens), P33261; recombinant CYP2C19, luciferin-H EGE luminescence; hits give high values; 0 = fully inhibited enzyme, 1 = untreated enzyme; activation factor at 5 µM; 96,000 tested, under 10 active; AID 1025, 2008;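 active = activation factor of at least 2 at 5 µM in the primary screen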;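 also: 0 = wells with 2.5 mM tranylcypromine and 1 = vehicle-only wells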
# Target sequence (P33261 whole entry, looked up): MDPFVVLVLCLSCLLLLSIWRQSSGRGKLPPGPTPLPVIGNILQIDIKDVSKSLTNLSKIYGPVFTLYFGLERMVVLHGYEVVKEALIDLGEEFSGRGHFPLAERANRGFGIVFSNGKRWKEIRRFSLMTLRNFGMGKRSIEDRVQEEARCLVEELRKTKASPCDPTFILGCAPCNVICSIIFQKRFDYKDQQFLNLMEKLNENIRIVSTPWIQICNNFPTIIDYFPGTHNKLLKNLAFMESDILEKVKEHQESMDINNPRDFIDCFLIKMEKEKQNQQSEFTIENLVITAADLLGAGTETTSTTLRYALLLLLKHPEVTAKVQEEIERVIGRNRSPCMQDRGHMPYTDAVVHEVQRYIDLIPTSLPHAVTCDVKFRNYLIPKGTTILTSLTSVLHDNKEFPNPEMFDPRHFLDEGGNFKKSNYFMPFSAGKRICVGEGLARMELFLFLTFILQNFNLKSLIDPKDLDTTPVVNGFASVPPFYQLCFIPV
# CYP2C19 inh – blockers of cytochrome P450 2C19 activity – biochemical, luminescence, ADME assay, primary screen; actives 21% (n = 96,000); inhibition, % at 5 µM; P33261; CYP2C19 Supersomes, luciferin-H EGE luminescence, 30 min;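 active = CYP2C19 inhibition above a set limit at 5 µM in the primary screen, cut at about 50% in these data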;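 also: plate controls were negative control wells for no effect and 2.5 mM tranylcypromine positive control for full effect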
# Starred values were filed as active, the others as inactive; nt = no result given. This is a sample that favours compounds with a hit; in the whole collection about 32% have one here. Rule as the data show it, unless noted: active = inhibition above about 30%; inactive = the rest.
SMILES,CYP2C9 inh,PostGolgi yeast,CYP2C9 act,PostGolgi ctrl,CYP2C19 act,CYP2C19 inh
CCOC(=O)c1ccc(N=c2sc(C(=O)OC)cc(=O)n2C2CC2)cc1,nt,5,nt,33*,nt,nt
Fc1ccc(CNc2nc(-c3ccco3)cc(C(F)(F)F)n2)cc1,32,10,0.7,7,1.1,-5
CCOC(=O)c1ccc2c(c1)nc(COc1ccc3ccccc3c1)n2CC,48,-10,0.5,22,0.8,18
COC(=O)CN1C2(C#N)CCCCC2CC2CCCCC21C#N (stereo unspecified),-20,5,1.2,-1,1.2,-16
COC(=O)C(Cc1cncn1COCc1ccccc1)NC(=O)OC(C)(C)C (stereo unspecified),25,-9,0.8,5,0.6,36
Cc1ccc(OCc2nc(-c3ccc(-n4cccc4)cc3)no2)cc1C,-91,1,1.9,-5,1,0
CCC1(C)Cc2c(sc3nnn(CC(=O)Nc4ccccc4)c(=O)c23)CO1 (stereo unspecified),68*,-1,0.3,4,0.1,89*
CCc1nnc(NC(=O)CCC(=O)N2CCN(Cc3cc(F)ccc3OC)CC2)s1,2,7,1,-1,1,5
CC1S/C(=C(\C#N)C(=O)NCc2ccco2)N(Cc2ccco2)C1=O (stereo unspecified),12,9,0.9,16,0.7,30
O=[N+]([O-])c1cc(S(=O)(=O)Nc2ccccc2)ccc1-n1nnc2ccccc21,72*,-5,0.3,16,0.5,51*
COc1ccc(S(=O)(=O)N(Cc2ccccc2)Cc2nc3ccccc3c(=O)[nH]2)cc1,49,-2,0.5,1,0.4,55*
O=C(COc1ccc(Cl)cc1)N(Cc1ccccc1)c1ccccn1,55*,-4,0.5,33*,0,98*
CCC(=O)Nc1cc(-c2nn(C)c(=O)c3ccccc23)ccc1N1CCOCC1,62*,8,0.4,-9,0.7,34
CC(CCc1ccc(O)cc1)N(C)CCc1ccccc1 (stereo unspecified),-21,1,1.2,2,0.9,8
CCOC(=O)CSc1nnc(-c2cccs2)n1-c1ccccc1,-5,-11,1,2,1,5
Cc1cc(NC(=O)CCC(=O)N(CC(=O)NC2CCCC2)c2ccc3c(c2)OCCO3)no1,5,-1,0.9,-3,1,3
COc1ccc(C2C=C(c3ccccc3)Nc3nnnn32)cc1 (stereo unspecified),74*,-5,0.3,-4,0.1,90*
O=C(CSc1nc2ccccc2c(=O)[nH]1)NCc1ccc(Cl)cc1,51*,0,0.5,4,0.8,18
CCCCOc1ccc(N2C(=O)CC(N(O)c3ccccc3)C2=O)cc1 (stereo unspecified),-5,-6,1.1,4,1.1,-12
O=C(CSc1nnc(NCc2ccccc2)s1)c1ccco1,81*,-7,0.2,5,0.4,62*
CC(=O)Nc1ccc(OCC(O)CN2CCN(c3ccc(C)c(Cl)c3)CC2)cc1 (stereo unspecified),73*,2,0.3,10,0.3,68*
N#Cc1c(N)oc(-c2ccc3c(c2)OCO3)c1-c1ccc2c(c1)OCO2,87*,-3,0.1,22,0,96*
CCOc1ccc(NC2=NC(C(=O)NCc3ccccc3)CC(=O)N2)cc1 (stereo unspecified),25,1,0.7,0,0.4,62*
O=C(CSc1nc2c(sc3ccccc32)c(=O)n1Cc1ccccc1)NCC1CCCO1 (stereo unspecified),11,-2,0.9,5,0.9,10
Cc1cccc(N(CC(O)CON=C2c3ccccc3-c3ccccc32)S(C)(=O)=O)c1 (stereo unspecified),99*,-4,0,41*,0,98*
O=C1CN(C(=O)COc2ccccc2)CCN1,nt,-3,nt,14,nt,nt
CCn1c(SCC(=O)c2ccccc2)nnc1-c1cccs1,16,12,0.8,21,0.3,69*
O=C1C(=O)N(CCO)C(c2cccc(F)c2)/C1=C(\O)c1ccc(Cl)cc1 (stereo unspecified),10,2,0.9,15,1,4
